# Out of some 300,000 compounds screened, about 3,700 (1.2%) were called active. Inconclusive results (about 20%) are left out. This is one part of a sample in which actives are shown more often than they occur. Unmarked numbers belong to inactive results. Calls come from the whole dose curve; tested in HEK293 cells.
# Experiment: qHTS for Inhibitors of binding or entry into cells for Lassa Virus; note: nearly all actives have a fitted effect of over 50% in size
# Details: Lassa virus pseudotype entry inhibition, cell reporter; series mostly up to 37.9 µM; activity change, negative = inhibition: at the top concentration
# % is set by controls: 0 for no effect and ±100 for the full control effect; potency is the fitted concentration of half-maximal effect.
SMILES,"activity change, negative = inhibition",Potency
NC(N)=N/N=C/c1ccc(Cl)c([N+](=O)[O-])c1,10.6%,–
CCN(CC(=O)Nc1ccc(OC)cc1)C(=O)c1ccc(Cl)c(S(=O)(=O)N2CCCC2)c1,-5.74%,–
CCOc1ccc(NS(=O)(=O)c2ccc(C(=O)NC3CCN(Cc4ccccc4)CC3)cc2)cc1,-15.6%,–
O=C(Nc1cccc(S(=O)(=O)N2CCCCC2)c1)c1ccc2c(c1)OCO2,-18.9%,–
CC1Cc2ccccc2N1S(=O)(=O)c1cccc(C(=O)OCC(=O)N2CCOCC2)c1 (stereo not drawn),-11.3% [at 46.1 µM],–
CC(=O)Nc1ccc(S(=O)(=O)NCC(=O)OCC(=O)c2ccc[nH]2)cc1,-0.036%,–
CCn1cc(C(=O)NCc2ccccc2)c(=O)c2cc(S(=O)(=O)N3CCCCC3)ccc21,-3.22% [at 46.1 µM],–
COc1cc2c(cc1OC)CN(C(C)C(=O)Nc1cccc(S(=O)(=O)N3CCOCC3)c1)CC2 (stereo not drawn),-4.84%,–
O=C(CCNC(=O)c1ccc(Br)cc1)Nc1cccc(S(=O)(=O)N2CCCCC2)c1,-10.2%,–
O=C1c2ccccc2C(=O)c2c1cccc2N1CCN(C/C=C/c2ccccc2)CC1,-2.1%,–
O=C(CSc1cccc2cccnc12)N/N=C/c1cccnc1,-3.85% [at 46.1 µM],–
COc1ccc(CN2CCN(C(=O)CCC(=O)Nc3nnc(C(C)C)s3)CC2)cc1F,3.46% [at 46.1 µM],–
CC(OC(=O)c1ccc(Cl)cc1O)C(=O)NCCC1=CCCCC1 (stereo not drawn),2.74%,–
CN(C)CCNC(=O)c1[nH]nc2c1CCc1ccccc1-2,24.1%,–
COc1cc(/C=C/C2=CC(C)(C)NC(=S)N2)cc(OC)c1OC,-7.97% [at 46.1 µM],–
CC(CCc1ccccc1)NC(=O)COC(=O)c1ccc(F)cc1 (stereo not drawn),2.34% [at 46.1 µM],–
Cc1ccccc1CS(=O)(=O)CC1Nc2ccc(C(=O)NCc3ccc(Cl)cc3)cc2NC1=O (stereo not drawn),-11.5% [at 46.1 µM],–
CCCn1nc(C(=O)OCc2nc(N)nc(Nc3ccccc3C)n2)c2ccccc2c1=O,0.474%,–
NS(=O)(=O)c1ccc(Nc2nc(-c3ccccc3)cs2)cc1,-25.5%,–
COc1cc2c(cc1OC)C(Cc1cc(OC)c(OC)cc1[N+](=O)[O-])=NCC2,-1.16%,–
CCOc1ncccc1C(=O)Nc1ccc2c(c1)OCCO2,3.99% [at 46.1 µM],–
CCOC(=O)c1c(NC(=O)c2ccc(S(=O)(=O)N(CC)CC)cc2)sc2c1CCCCC2,4.06% [at 46.1 µM],–
CCN(CC)S(=O)(=O)c1ccc(N(C)CCc2ccc(OC)c(OC)c2)nc1,-22.4%,–
O=C(CC1SC(=Nc2ccccc2F)N(CCN2CCOCC2)C1=O)Nc1ccc(F)cc1F (stereo not drawn),–,11.2 µM (active)
COc1ccc(C2NCCCC2c2ccccc2)cc1 (stereo not drawn),6.16%,–
O=C1CCc2cc(S(=O)(=O)Nc3ccc(C(F)(F)F)cc3)cc3c2N1CC3,0.263%,–

SMILES,"activity change, negative = inhibition",Potency
O=[N+]([O-])c1cc(S(=O)(=O)Nc2cccc(Cl)c2)ccc1N=Nc1c(O)[nH]c2ccccc12,–,11.2 µM (active)
COc1ccc(C(=O)NCCc2ccc(S(N)(=O)=O)cc2)cc1OC,1.98%,–
O=C(CCCCCCCC(=O)N1CCCCC1)N1CCCCC1,-5.69%,–
COc1ccc(C(=O)Nc2cccc(/C=C(/CCC(=O)O)c3nc4ccccc4s3)c2)cc1,14.6% [at 46.1 µM],–
CCN(CC)S(=O)(=O)c1ccc2c(c1)c(=O)c(C(=O)N1CCN(c3cccc(Cl)c3)CC1)cn2C,-19% [at 46.1 µM],–
Cc1ccc(C(=O)NCC(=O)OCC(=O)NC2CCCCCCC2)cc1,-7.65% [at 46.1 µM],–
O=C1/C(=C\c2ccc(O)cc2)CCC1CNc1ccc(Cl)cc1 (stereo not drawn),-15%,–
CC(Nc1nc(N2CCOCC2)nc2ccccc12)c1ccccc1 (stereo not drawn),-28.7%,–
COc1ccc(Cc2nc3ccc(C(=O)NCC4CCOCC4)cc3o2)cc1OC,15.9%,–
O=C(O)CCCCc1nc2ccccc2s1,-0.106%,–
CCOC(=O)C1(Cc2ccccc2C)CCCN(C(=O)c2ccc(COC)o2)C1 (stereo not drawn),-19.9%,–
CCN(CC(=O)Nc1ccccc1OC)C(=O)CC1CC2CCC1C2 (stereo not drawn),1.83%,–
Cc1ccc(Oc2ccc(N)cc2)cc1,21.7%,–
CCOC(=O)CSc1nc2sc3c(c2c(=O)[nH]1)CC(C)(C)OC3,20%,–
Cc1ccc(OCC(=O)NNC(=S)NCc2ccccc2)cc1,-3.7%,–
Oc1cccc(CCc2ccccn2)c1,12.1%,–
Cc1ccc(OCC(=O)N/N=C\c2ccco2)c(C)c1,1.48%,–
O=[N+]([O-])c1ccc(C=Nc2ccc(Cl)cc2Cl)s1,–,16.4 µM (active)
CCS(=O)(=O)Nc1ccc(C2=NN(C(C)=O)C(c3cccs3)C2)cc1 (stereo not drawn),-18.5%,–
CCOc1ccc(NC(=O)CN(C)C(=O)Cc2sc(C)nc2-c2ccc(F)cc2)cc1OCC,19.5%,–
N#Cc1c(NC(=O)CSc2nc3ccccc3c(=O)n2Cc2ccco2)sc2c1CCCC2,18.5%,–
CCN(CC)S(=O)(=O)c1ccc(N2CCOCC2)c(NC(=O)C2CSC3(C)CCC(=O)N23)c1 (stereo not drawn),3.13%,–
C/C(=N\NC(=O)Cc1ccc(Br)cc1)c1cccnc1,3.78% [at 46.1 µM],–
CCOc1ccc(NC(=O)CSc2nncn2C)cc1,-5.3%,–
O=c1c2c(nc3cc(-c4cccc(Cl)c4)[nH]n13)CCCC2,–,4.47 µM (active)
Cc1ccc(/C=N/NC(=O)C2=NNC(c3ccccc3)(c3ccccc3)C2)c(O)c1,–,14.1 µM (active)

SMILES,"activity change, negative = inhibition",Potency
COc1ccc(C(C(=O)NC2CCCCC2)N(C(=O)CCl)c2ccccc2Cl)cc1 (stereo not drawn),-0.988%,–
O=C(NCCS(=O)(=O)N1CCN(c2ccc(F)cc2)CC1)c1ccc2c(c1)OCO2,-11.9%,–
COc1ccc(CCN(C)CCN2C(=O)c3ccccc3C2=O)cc1OC,11.1%,–
COC(=O)c1ccccc1NC(=O)c1ccc(COc2ccccc2Cl)o1,-10.5% [at 46.1 µM],–
Cc1cc(NC(=O)CCC(=O)N(CC(=O)NCC2CCCO2)c2ccccc2C)no1 (stereo not drawn),-4.64%,–
CCc1cccc(NC(=O)CN(C)S(=O)(=O)c2ccc3[nH]c4c(c3c2)CCCC4)c1,-0.536% [at 46.1 µM],–
Cc1cc(C)nc(Nc2cc([N+](=O)[O-])ccc2C)n1,-1.28%,–
Cc1cc(NC(=O)CCC(=O)N(CC(=O)NCC2CCCO2)c2ccccc2)no1 (stereo not drawn),14%,–
CCOC(=O)C1=C(NC(=S)NC(=O)c2ccccc2)c2ccccc2CC1(C)C,–,1.41 µM (active)
COc1ccc(-c2nc3sc(CCNC(=O)C(C)(C)C)c(C)n3n2)cc1,1.48% [at 46.1 µM],–
O=C(CC(=O)c1cccnc1)c1ccccc1,-17.8% [at 46.1 µM],–
COc1cc2cc(C(=O)N/N=C/c3cccc(OC)c3OC)[nH]c2cc1OC,-18.4% [at 46.1 µM],–
Cc1cc(Br)ccc1NC(=O)c1cnc(N2CCN(c3ccccn3)CC2)c2ccccc12,–,16.4 µM (active)
CCOc1ccc(N/C=C/C(=O)c2ccccc2)cc1,–,7.08 µM (active)
COc1ccc(OCCCC(=O)NCCc2ccccc2)cc1,-18.8%,–
CCOc1ccc(C(=O)CCC(=O)Nc2ccncc2)cc1,-5.97%,–
Cc1ccc(S(=O)(=O)Nc2ccc(F)c(S(=O)(=O)N3CCOCC3)c2)cc1,6.43%,–
O=C(COC(=O)c1ccc(F)cc1)Nc1nc2ccc([N+](=O)[O-])cc2s1,7.09%,–
Cc1ccccc1CCNC(=O)C1CCC(=O)N(Cc2ccc(Cl)cc2)C1 (stereo not drawn),-1.95%,–
Cc1cc(=O)[nH]c(N/N=C/c2c(C)nn(-c3ccccc3Cl)c2Cl)n1,–,11.2 µM (active)
CCN(c1ccccc1)S(=O)(=O)c1ccc(C(=O)Nc2nccs2)cc1,-16.5%,–
C=CCn1c(C)cc(C2=NNC(=NCC)SC2)c1C,–,1.64 µM (active)
COC(=O)c1cc(C(=O)NC(C)C2CC3CCC2C3)cc([N+](=O)[O-])c1 (stereo not drawn),1.88%,–
O=C(Nc1nc2ccccc2s1)c1ccc2c(c1)OCO2,–,2.51 µM (active)
COc1cc(C(c2c(NC(=O)c3ccco3)sc(C)c2C)N2CCOCC2)cc(OC)c1OC (stereo not drawn),-2.37%,–
COc1ccc(C(CCN(Cc2ccc(OC)c(OC)c2)C(=O)CCl)c2ccccc2)cc1 (stereo not drawn),–,10 µM (active)

SMILES,"activity change, negative = inhibition",Potency
O=S(=O)(c1ccc(Br)cc1)c1nc(-c2ccccc2)oc1NCc1cccnc1,-22.6%,–
CCc1ccc(C(CNc2nc(C(F)(F)F)nc3ccccc23)N(C)C)cc1 (stereo not drawn),–,10 µM (active)
COc1cc(/C=C/c2ccc(/C=C/c3cc(OC)c(OC)c(OC)c3)cc2)cc(OC)c1OC,–,11.2 µM (active)
CC(=O)N/C(=C/c1ccc(Cl)cc1)C(=O)NCCc1c[nH]c2ccccc12,0.212%,–
CCc1cccc(NC(=O)CCC(=O)O)c1,7.85%,–
CN(C)S(=O)(=O)c1cccc(NC(=O)COC(=O)c2cc(=O)[nH]c(=O)[nH]2)c1,10.8%,–
COc1ccccc1N(C)S(=O)(=O)c1ccc(Cl)c(C(=O)Nc2ccncc2)c1,-8.77%,–
Cn1c(=O)[nH]c2c(c(C(=O)O)nn2C)c1=O,20.9% [at 46.1 µM],–
Cc1cc(C)c(-c2n[nH]c3c2C(c2ccccc2F)N(CCO)C3=O)c(O)c1 (stereo not drawn),-14.4% [at 46.1 µM],–
CCOc1ccc(NC(=O)CN(Cc2ccccc2)S(=O)(=O)c2ccc(Cl)cc2)cc1,-13.1% [at 46.1 µM],–
Fc1ccc(-c2nc(Nc3cccc(Cl)c3)nc3c2COc2ccccc2-3)cc1,-1.69% [at 46.1 µM],–
O=C(Cc1ccc([N+](=O)[O-])cc1)NCCc1ccc2c(c1)OCO2,-1.52%,–
O=C(Nc1cccc(F)c1)NC1CCCCCCC1,–,12.6 µM (active)
CC(C)(C)c1ccc(Oc2ccc(N)cc2)cc1,–,0.651 µM (active)
CC(=NNC(=S)N1CCCCCC1)c1ccccn1,–,0.316 µM (active)
OC(COc1ccccc1)CN1CCN(c2cccc(Cl)c2)CC1 (stereo not drawn),14.8%,–
O=C(Cc1ccc(Br)cc1)N1CCN(c2ccccn2)CC1,4.49%,–
CC(C)(C)CC(C)(C)NCC(O)COCCOc1ccc(Br)cc1 (stereo not drawn),–,13 µM (active)
CCC1(C)Cc2c(sc3nc4n(c(=O)c23)CCCS4)CO1 (stereo not drawn),3.11%,–
O=C(Nc1ccc(N2CCOCC2)cc1)c1ccc2c(c1)OCO2,-22.7%,–
CCCCOc1ccc(C(=O)NN2CCN(C)CC2)cc1,-1.96%,–
CC(C)c1ccc(NC(=O)c2ccc(Cn3nc(N4CCN(c5ccccc5)CC4)ccc3=O)o2)cc1,16.8% [at 46.1 µM],–
CCCC=Cc1ccc(CN2C(C(C)C)C(=O)N(Cc3cn(CC4CCCCC4)nn3)CCS2(=O)=O)cc1 (stereo not drawn),–,25 µM (active)
NC1=NOC(=O)C1C1CCCCC1 (stereo not drawn),-19.2% [at 46.1 µM],–
CC(C(=O)NC1CCCC1)N1CCN(S(=O)(=O)c2ccccc2Cl)CC1 (stereo not drawn),-29.2%,–

# Source: PubChem BioAssay AID540256 (National Center for Advancing Translational Sciences (NCATS), 2011)
